{"source": "PubChem BioAssay AID1626", "about": "(SRMLSC, 2009)", "note": "The campaign covered roughly 220,000 compounds. About 2,000 (0.91%) were called active. Not shown: some 2% with an inconclusive outcome. Only a sample is shown. Measured potencies and affinities stand elsewhere. Values without a mark were called inactive. No stated cut-off is given here; in the data, inconclusive means inhibition above about 80% without an active follow-up result; inactive means below that; test concentration not stated here.", "data": [{"assay": "M. tuberculosis H37Rv growth inhibitors, H37Rv strain (AID 1626);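 further: bacteria incubated seven days before Alamar blue readout; 0% = bacteria only wells and 100% = bacteria with antibiotic wells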", "conditions": "active compounds read high, concentration not given here", "units": {"inhibition": "%"}, "values": [{"smiles": "Cc1ccc2c(c1)N(CC(=O)N1CCCCC1c1cccnc1)C(=O)CO2", "note": "(configuration not stated)", "inhibition": -4.68}, {"smiles": "CCO[C@@H]1OC(C(=O)NCc2nc3ccccc3[nH]2)=C[C@H](C(C)(C)C)[C@H]1CCCO", "inhibition": -3}, {"smiles": "O=C1C(=O)c2c(C(=O)c3ccccc3)coc2-c2ccccc21", "inhibition": 4.79}, {"smiles": "C[C@H]1COC2=C1C(=O)C(=O)c1c2ccc2c1CCCC2(C)C", "inhibition": -2.33}, {"smiles": "Cc1ccc(C(=O)c2coc3c2C(=O)C(=O)c2ccccc2-3)cc1", "inhibition": -2.44}, {"smiles": "Cc1ccc2c3c(cccc13)-c1ccccc1C2=O", "inhibition": 10.1}, {"smiles": "O=C(CN1CCC(n2nnc3cc(F)ccc32)CC1)NNC(=O)c1ccccc1", "inhibition": -6.09}, {"smiles": "N#Cc1ccc(COC(=O)c2ccccn2)cc1", "inhibition": 39}, {"smiles": "COc1cccc(NC(=O)CSc2ncnc3c2cnn3Cc2ccccc2)c1", "inhibition": -10.6}, {"smiles": "NC(=S)NNC(=O)c1ccccc1Cl", "inhibition": -8.81}, {"smiles": "CC(C)(C)C(=O)Nc1nc(NC(=O)C(C)(C)C)nc(-c2ccccc2Cl)n1", "inhibition": -0.83}, {"smiles": "COc1ccc(Nc2ccc(N3C(=O)CCCC3=O)cc2[N+](=O)[O-])cc1OC", "inhibition": -5.4}, {"smiles": "CCN1/C(=C\\C(C)=O)Sc2ccc(OC)cc21", "inhibition": -5.41}, {"smiles": "CC(=O)NCCNc1ccc([N+](=O)[O-])cn1", "inhibition": -0.44}, {"smiles": "CCOC(=O)N/N=C/c1cn(CCCOc2ccccc2)c2ccccc12", "inhibition": 8.89}, {"smiles": "C/C(=N/N1CCN(Cc2cccc3ccccc23)CC1)c1ccco1", "inhibition": -5.28}, {"smiles": "c1ccc2c(c1)N1CCN=C1N2CCN1CCCCC1", "inhibition": -2.04}, {"smiles": "c1ccc2c(c1)N1CCCN=C1N2CCN1CCCCC1", "inhibition": 1.49}, {"smiles": "O=C(Nc1ccc2c(c1)OCO2)C1CCN(C(=O)c2cccs2)CC1", "inhibition": 0.36}, {"smiles": "O=c1oc(-c2ccccc2)nc2c1cnn2-c1ccccc1", "inhibition": 19.8}, {"smiles": "O=c1oc(-c2cccc(Cl)c2)nc2c1cnn2-c1ccccc1", "inhibition": 22.1}, {"smiles": "N#C/C(=C\\c1ccc(Cl)c([N+](=O)[O-])c1)c1ccccn1", "inhibition": 6.45}, {"smiles": "CCOC(=O)c1c(NC(=O)CNCC(O)CO)sc(C)c1C", "note": "(configuration not stated)", "inhibition": 4.88}, {"smiles": "O=C(Cn1cnc([N+](=O)[O-])n1)NC1CC1", "inhibition": -0.97}, {"smiles": "Nc1nc(Cl)cc(Sc2ccc(F)cc2)n1", "inhibition": 4.27}, {"smiles": "Nc1nc(Cl)cc(Sc2ccc3ccccc3c2)n1", "inhibition": 8.65}, {"smiles": "Cc1cc(NC(=O)CSc2nc(N)c(NC(=O)c3ccccc3)c(=O)[nH]2)no1", "inhibition": -1.25}, {"smiles": "CCOC(=O)N1CCN(C/C(C)=C/c2ccccc2)CC1", "inhibition": -4.4}, {"smiles": "CCOC(=O)N1CCN(S(=O)(=O)/C=C/c2ccccc2)CC1", "inhibition": -17.8}, {"smiles": "CC(C)(C)NS(=O)(=O)c1ccc(CCC(=O)Nc2ccc3c(c2)OCCO3)cc1", "inhibition": -4.02}, {"smiles": "COc1ccccc1S(=O)Cc1ccc(C(=O)O)o1", "note": "(configuration not stated)", "inhibition": -6.58}, {"smiles": "CN(C)[C@@H]1C(=O)C(C(N)=O)=C(O)[C@@]2(O)C(=O)C3=C(O)c4c(O)cccc4[C@@](C)(O)[C@H]3[C@H](O)[C@@H]12", "inhibition": 11.9}, {"smiles": "C[C@H]1c2cccc(O)c2C(O)=C2C(=O)[C@]3(O)C(O)=C(C(N)=O)C(=O)[C@@H](N(C)C)[C@@H]3[C@@H](O)[C@@H]21", "inhibition": 63.7}, {"smiles": "C=C1c2cccc(O)c2C(O)=C2C(=O)[C@]3(O)C(O)=C(C(N)=O)C(=O)[C@@H](N(C)C)[C@@H]3[C@@H](O)[C@H]12", "inhibition": 1.79}, {"smiles": "CN(C)[C@@H]1C(=O)C(C(N)=O)=C(O)[C@@]2(O)C(=O)C3=C(O)c4c(O)cccc4[C@@](C)(O)[C@H]3C[C@@H]12", "inhibition": -3.76}, {"smiles": "CCN(CC)c1nc2ccccc2[nH]c1=O", "inhibition": -5.3}, {"smiles": "COc1ccc(C(=O)N/N=C/c2sc(=O)n(Cc3cccc(C(=O)O)c3)c2Cl)cc1", "inhibition": -6.32}, {"smiles": "O=C(NCc1cccc(Br)c1)C1CC(c2ccc(C(F)(F)F)cc2)=NO1", "note": "(configuration not stated)", "inhibition": 18.7}, {"smiles": "O=C1/C(=C/c2ccc([N+](=O)[O-])cc2)C=C(c2ccccc2)N1c1ccccc1", "inhibition": -2.05}, {"smiles": "O=C(O)c1cccc(N2C(=O)/C(=C/c3ccc([N+](=O)[O-])cc3)C=C2c2ccccc2)c1", "inhibition": 1.03}, {"smiles": "COCCCNC(=O)c1ccc(CS(=O)(=O)c2ccc(Br)cc2)o1", "inhibition": -8.42}, {"smiles": "Cc1nc(CNC(=O)CC2C(=O)NCCN2Cc2cccc(Oc3ccccc3)c2)cs1", "note": "(configuration not stated)", "inhibition": -3.5}, {"smiles": "COc1cc2c(cc1OC)C(C)N(C(C)=O)CC2", "note": "(configuration not stated)", "inhibition": -6.23}, {"smiles": "COC(=O)c1sccc1NC(=O)c1sccc1C", "inhibition": 0.49}, {"smiles": "CCCCOc1ccc(C(=O)Nc2ccc(N3CCN(C)CC3)cc2)cc1", "inhibition": 16.1}, {"smiles": "Cc1cc(C)c(NC(=O)c2cn3c4c(c(N5CCN(C)CC5)c(F)cc4c2=O)OCC3C)c(C)c1", "note": "(configuration not stated)", "inhibition": 9.11}, {"smiles": "COc1ccc(CCC(=O)Nc2cccc(Cl)c2)cc1", "inhibition": 10.2}, {"smiles": "Cc1nc2c(C)cccc2cc1C(=O)N/N=C/c1ccc(C(=O)O)cc1", "inhibition": -1.57}, {"smiles": "COC(=O)c1cccc(NC(=O)/C=C/c2ccc([N+](=O)[O-])cc2)c1", "inhibition": 3.4}, {"smiles": "COC(=O)c1cccc(NC(=O)/C=C/c2cccc([N+](=O)[O-])c2)c1", "inhibition": -2.96}, {"smiles": "Cc1ccc(NC(C)C(=O)N/N=C/c2ccc([N+](=O)[O-])s2)cc1", "note": "(configuration not stated)", "inhibition": 75}, {"smiles": "Cc1ccc(NC(=O)/C=C/c2cccs2)c([N+](=O)[O-])c1", "inhibition": -6.44}, {"smiles": "O=C(/C=C/c1cccs1)Nc1ccc([N+](=O)[O-])cc1", "inhibition": 4.49}, {"smiles": "Cc1cc(C)cc(NC(=O)/C=C/c2ccc([N+](=O)[O-])s2)c1", "inhibition": 15.5}, {"smiles": "CCCC(c1nnnn1C(C)(C)C)N1CCN(Cc2ccccc2OC)CC1", "note": "(configuration not stated)", "inhibition": -3.31}, {"smiles": "CCOC(=O)c1[nH]c(C)c(C(=O)NCc2cccnc2)c1C", "inhibition": -1.85}, {"smiles": "O=C(NCc1ccccn1)c1ccc(Cl)c(S(=O)(=O)Nc2ccccc2C(=O)NCc2ccccn2)c1", "inhibition": -4.28}]}]}
